# According to the supplement of paper PMC8728848:
# This excerpt belongs to a sample that is enriched for the strongest signals.
# B1: CTMLA2 (Anopheles gambiae), Q7Q7F8 (protein)
# chain: MNLMITILIAVITVVRGDLSVPKTVDDILQQNPCLCPCKPFEEKEYFIPISRTSDWFGAVAYCHSVGMELAEVLNEDEARAMGEVIAEEESDSDDEFYWIGANDLGVQGTYRWALAGRPVLYSQWAAGEPNHARGENGQQPAERCVAVAMDKYEWNDFQCTQQKPFICQQFRKH
# B2: HMGB1 (Homo sapiens), P09429 (protein)
# chain: MGKGDPKKPRGKMSSYAFFVQTCREEHKKKHPDASVNFSEFSKKCSERWKTMSAKEKGKFEDMAKADKARYEREMKTYIPPKGETKKKFKDPNAPKRPPSAFFLFCSEYRPKIKGEHPGLSIGDVAKKLGEMWNNTAADDKQPYEKKAAKLKEKYEKDIAAYRAKGKPDAAKKGVVKAEKSKKKKEEEEDEEDEEDEEEEEDEEDEDEEEDDDDE
# What was measured:
# Test in all cases: glycan array binding signal (z-score within array); higher = stronger binding
# Settings in all cases: glycan notation: IUPAC condensed, linker removed
# Fuc(a1-2)Gal(b1-4)Glc = biological target: Fuc(a1-2)Gal(b1-4)Glc
# How it was run: (§1)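 Glycan array data were curated from 3228 arrays in the Consortium for Functional Glycomics database and kept only where the protein sequence was available. Glycan names were converted to IUPAC-condensed notation, and columns mapping to the same glycan were averaged. The binding signal is a within-array Z-score, averaged across arrays of the same protein sequence at different concentrations or buffers and across linkers. Negative Z-scores can be read as non-binding.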
# [1] = biological target: Fuc(a1-2)Gal(b1-4)GlcNAc(b1-3)Gal(b1-4)GlcNAc
# How it was run: as §1
# [2] = biological target: Fuc(a1-2)Gal(b1-4)[Fuc(a1-3)]GlcNAc
# How it was run: as §1
# [3] = biological target: Fuc(a1-2)[GalNAc(a1-3)]Gal(b1-4)[Fuc(a1-3)]GlcNAc
# How it was run: as §1
# [4] = biological target: Fuc(a1-3)[Gal(b1-4)]GlcNAc(b1-4)Gal(b1-4)[Fuc(a1-3)]GlcNAc(b1-4)Gal(b1-4)[Fuc(a1-3)]GlcNAc
# How it was run: as §1
# Gal(a1-3)GalNAc = biological target: Gal(a1-3)GalNAc
# How it was run: as §1
# [5] = biological target: Gal(b1-3)GlcNAc(b1-3)Gal(b1-4)Glc
# How it was run: as §1
# [6] = biological target: Gal(b1-3)GlcNAc(b1-3)Gal(b1-4)GlcNAc
# How it was run: as §1
# [7] = biological target: Gal(b1-3)[Fuc(a1-4)]GlcNAc(b1-3)Gal(b1-4)[Fuc(a1-3)]GlcNAc
# How it was run: as §1
# [8] = biological target: Gal(b1-3)[Neu5Ac(a2-6)]GalNAc
# How it was run: as §1
# [9] = biological target: Gal(b1-3)[Neu5Ac(a2-6)]GlcNAc(b1-6)Gal(b1-4)Glc
# How it was run: as §1
# Gal(b1-4)GlcNAc = biological target: Gal(b1-4)GlcNAc
# How it was run: as §1
# [10] = biological target: Gal(b1-4)GlcNAc(b1-3)[Gal(b1-4)GlcNAc(b1-6)]GalNAc
# How it was run: as §1
# Gal3S(b1-3)GlcNAc = biological target: Gal3S(b1-3)GlcNAc
# How it was run: as §1
# Gal3S6S(b1-4)GlcNAc = biological target: Gal3S6S(b1-4)GlcNAc
# How it was run: as §1
# [11] = biological target: GlcNAc(b1-3)Gal(b1-3)GalNAc
# How it was run: as §1
# [12] = biological target: GlcNAc(b1-3)[GlcNAc(b1-6)]GlcNAc(b1-4)GlcNAc
# How it was run: as §1
# [13] = biological target: Neu5Ac(a2-3)Gal(b1-3)GalNAc
# How it was run: as §1
# [14] = biological target: Neu5Ac(a2-3)Gal(b1-3)GalNAc(b1-3)Gal(b1-4)GlcNAc
# How it was run: as §1
# [15] = biological target: Neu5Ac(a2-3)Gal(b1-3)[Fuc(a1-4)]GlcNAc(b1-3)Gal(b1-4)[Fuc(a1-3)]GlcNAc
# How it was run: as §1
# [16] = biological target: Neu5Ac(a2-3)Gal6S(b1-4)[Fuc(a1-3)]GlcNAc
# How it was run: as §1
# [17] = biological target: Neu5Ac(a2-3)[GalNAc(b1-4)]Gal(b1-4)Glc
# How it was run: as §1
# Neu5Ac(a2-8)Neu5Ac = biological target: Neu5Ac(a2-8)Neu5Ac
# How it was run: as §1
# [18] = biological target: Fuc(a1-2)Gal(b1-4)[Fuc(a1-3)]GalNAc(b1-3)Gal(b1-4)[Fuc(a1-3)]GlcNAc
# How it was run: as §1
# [19] = biological target: Fuc(a1-2)[Gal(a1-3)]Gal(b1-4)GlcNAc
# How it was run: as §1
# [20] = biological target: Fuc(a1-2)[GalNAc(a1-3)]Gal(b1-4)GlcNAc
# How it was run: as §1
# [21] = biological target: Fuc(a1-3)[Gal(b1-4)]GlcNAc(b1-4)Gal(b1-4)[Fuc(a1-3)]GlcNAc
# How it was run: as §1
# Fuc(a1-4)GlcNAc = biological target: Fuc(a1-4)GlcNAc
# How it was run: as §1
# Gal(a1-3)Gal(b1-4)GlcNAc = biological target: Gal(a1-3)Gal(b1-4)GlcNAc
# How it was run: as §1
# Gal3S(b1-4)GlcNAc6S = biological target: Gal3S(b1-4)GlcNAc6S
# How it was run: as §1
# Gal3S6S(b1-4)GlcNAc6S = biological target: Gal3S6S(b1-4)GlcNAc6S
# How it was run: as §1
# Gal4S6S(b1-4)GlcNAc = biological target: Gal4S6S(b1-4)GlcNAc
# How it was run: as §1
# GalNAc(a1-3)Gal = biological target: GalNAc(a1-3)Gal
# How it was run: as §1
# [22] = biological target: GlcNAc(b1-3)[GlcNAc(b1-4)][GlcNAc(b1-6)]GlcNAc
# How it was run: as §1
# [23] = biological target: GlcNAc(b1-4)[GlcNAc(b1-6)]GalNAc
# How it was run: as §1
# Kdn(a2-3)Gal(b1-3)GlcNAc = biological target: Kdn(a2-3)Gal(b1-3)GlcNAc
# How it was run: as §1
# [24] = biological target: Man(a1-2)Man(a1-2)Man(a1-3)Man
# How it was run: as §1
# Man(b1-4)GlcNAc = biological target: Man(b1-4)GlcNAc
# How it was run: as §1
# [25] = biological target: Neu5Ac(a2-3)Gal(b1-4)GlcNAc(b1-3)Gal(b1-4)GlcNAc
# How it was run: as §1
# [26] = biological target: Neu5Ac(a2-3)Gal(b1-4)[Fuc(a1-3)]GlcNAc(b1-3)Gal(b1-4)[Fuc(a1-3)]GlcNAc(b1-3)Gal(b1-4)[Fuc(a1-3)]GlcNAc
# How it was run: as §1
# [27] = biological target: Neu5Ac(a2-6)GalNAc(b1-4)GlcNAc
# How it was run: as §1
# [28] = biological target: Neu5Gc(a2-6)Gal(b1-4)GlcNAc
# How it was run: as §1
# Neu5Gc(a2-6)GalNAc = biological target: Neu5Gc(a2-6)GalNAc
# How it was run: as §1
binder,measurement,setting,value
B1,glycan array binding signal (z-score),Fuc(a1-2)Gal(b1-4)Glc,0.14
same,glycan array binding signal (z-score),[1],-0.253
same,glycan array binding signal (z-score),[2],-0.269
same,glycan array binding signal (z-score),[3],0.192
same,glycan array binding signal (z-score),[4],-0.011
same,glycan array binding signal (z-score),Gal(a1-3)GalNAc,0.077
same,glycan array binding signal (z-score),[5],4.14
same,glycan array binding signal (z-score),[6],-0.58
same,glycan array binding signal (z-score),[7],-0.224
same,glycan array binding signal (z-score),[8],-0.277
same,glycan array binding signal (z-score),[9],-0.49
same,glycan array binding signal (z-score),Gal(b1-4)GlcNAc,-0.338
same,glycan array binding signal (z-score),[10],0.036
same,glycan array binding signal (z-score),Gal3S(b1-3)GlcNAc,1.6
same,glycan array binding signal (z-score),Gal3S6S(b1-4)GlcNAc,1.36
same,glycan array binding signal (z-score),[11],1.18
same,glycan array binding signal (z-score),[12],0.928
same,glycan array binding signal (z-score),[13],-0.51
same,glycan array binding signal (z-score),[14],0.102
same,glycan array binding signal (z-score),[15],-0.129
same,glycan array binding signal (z-score),[16],-0.274
same,glycan array binding signal (z-score),[17],-0.435
same,glycan array binding signal (z-score),Neu5Ac(a2-8)Neu5Ac,-0.246
B2,glycan array binding signal (z-score),Fuc(a1-2)Gal(b1-4)Glc,-0.488
same,glycan array binding signal (z-score),[18],-0.246
same,glycan array binding signal (z-score),[19],-0.3
same,glycan array binding signal (z-score),[20],-0.269
same,glycan array binding signal (z-score),[21],-0.39
same,glycan array binding signal (z-score),Fuc(a1-4)GlcNAc,-0.341
same,glycan array binding signal (z-score),Gal(a1-3)Gal(b1-4)GlcNAc,-0.418
same,glycan array binding signal (z-score),Gal3S(b1-4)GlcNAc6S,3.64
same,glycan array binding signal (z-score),Gal3S6S(b1-4)GlcNAc,3.32
same,glycan array binding signal (z-score),Gal3S6S(b1-4)GlcNAc6S,4.75
same,glycan array binding signal (z-score),Gal4S6S(b1-4)GlcNAc,3.25
same,glycan array binding signal (z-score),GalNAc(a1-3)Gal,-0.403
same,glycan array binding signal (z-score),[22],-0.309
same,glycan array binding signal (z-score),[23],-0.433
same,glycan array binding signal (z-score),Kdn(a2-3)Gal(b1-3)GlcNAc,-0.363
same,glycan array binding signal (z-score),[24],-0.413
same,glycan array binding signal (z-score),Man(b1-4)GlcNAc,0.327
same,glycan array binding signal (z-score),[15],0.178
same,glycan array binding signal (z-score),[25],0.045
same,glycan array binding signal (z-score),[26],-0.332
same,glycan array binding signal (z-score),[27],0.028
same,glycan array binding signal (z-score),[28],0.015
same,glycan array binding signal (z-score),Neu5Gc(a2-6)GalNAc,-0.195
